HTR5A ag = HTR5A agonists in luminescence cell assay, primary screen, counter-screen for OPRM1-OPRD1 heterodimer agonist project, full-deck HTS | AID 504692, 2011 | actives 0.61% (n = 340,000) | cell-based | 5-hydroxytryptamine receptor 5A (Homo sapiens), P47898 | activation, % at 9.3 µM; in the data active = activation mostly above about 9.5%, no sharp cut-off; inactive = mostly below about 7.6%;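 note: 0% = cells with vehicle only and 100% = reference agonist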
Target sequence (P47898 whole entry, looked up): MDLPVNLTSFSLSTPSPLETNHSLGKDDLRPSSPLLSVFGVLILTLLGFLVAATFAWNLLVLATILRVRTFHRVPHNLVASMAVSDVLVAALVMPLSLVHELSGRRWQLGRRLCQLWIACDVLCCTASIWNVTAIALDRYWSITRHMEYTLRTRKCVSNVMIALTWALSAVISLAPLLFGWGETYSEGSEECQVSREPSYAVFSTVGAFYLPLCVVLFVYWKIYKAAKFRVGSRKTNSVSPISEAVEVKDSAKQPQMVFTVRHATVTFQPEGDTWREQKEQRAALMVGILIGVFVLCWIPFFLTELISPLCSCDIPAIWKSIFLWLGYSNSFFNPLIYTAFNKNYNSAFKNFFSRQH
HTR5A inv ag = HTR5A inverse agonists in luminescence cell assay, primary screen, counter-screen for OPRM1-OPRD1 heterodimer inverse agonist project, full-deck HTS | 5-hydroxytryptamine receptor 5A (Homo sapiens), P47898 | HTR5A cell line, inverse agonism | inhibition, % at 9.3 µM | actives 0.083% (n = 340,000); in the data active = inhibition mostly above about 23%, no sharp cut-off; inactive = mostly below about 18%;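 note: 0% = cells with DMSO and 100% = no-cell wells with DMSO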
MOR-DOR ag = agonists of OPRM1-OPRD1 heterodimerization, primary screen, cell-based, luminescence. Mu-type opioid receptor (Homo sapiens) + Delta-type opioid receptor (Homo sapiens), …. cells. activation, % at 9.3 µM. actives 0.3% (n = 340,000); in the data active = activation above about 18%;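 note: 0% = vehicle-treated cells and 100% = reference agonist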
MIN6 prolif = inducers of MIN6 beta-cell proliferation, primary screen, ATP luminescence, uHTS; MIN6 cells proliferation, ATPlite luminescence, 48 h; cells starved in 0.2% serum; 100% = growth in 10% serum; proliferation, % at 10 µM; actives 0.29% (n = 330,000); AID 2380, 2010;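 active = compounds whose signal lies at least 3.5 SD above the mean of all wells on their plate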;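 note: 0% = DMSO-treated cells in low-serum medium and 100% = 10% serum control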
V-ATPase pHluor = regulators of yeast V-ATPase proton pumping, primary screen, pHLuorin cytosolic pH fluorescence; AID 504577, 2011; S. cerevisiae; actives 0.37% (n = 350,000); response, % at 10 µM; in the data active = response mostly above about 7.3%, no sharp cut-off; inactive = mostly below about 5.4%; note: actives read high
MOR-DOR inv ag = inverse agonists of MOR-DOR heterodimerization, primary screen, cell-based, luminescence; inhibition, % at 9.3 µM; actives 0.21% (n = 340,000); cell-based MOR-DOR heterodimer luminescence, inverse agonism; Mu-type opioid receptor (Homo sapiens) + Delta-type opioid receptor (Homo sapiens), …; in the data active = inhibition above about 22%, passing the limit was not always enough;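 note: 0% = cells with DMSO and 100% = wells without cells with DMSO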
V-ATPase pH SP = yeast V-ATPase proton pumping modulators, confirmation, S. cerevisiae, pH-sensitive GFP, second cherry-pick; shares compounds with V-ATPase pHluor; response, % at 10 µM; actives 2% (n = 980); S. cerevisiae pHLuorin cytosolic pH, V-ATPase proton transport; in the data active = response above about 24%;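 note: plate controls were vehicle wells for no effect and positive control wells for full effect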
Starred values were filed as active, the others as inactive; ! = not confirmed by another sample. The list is not random: actives were taken first. Their share in the collection is about 1.7%.

Results for CCN1C(=O)[C@H]2[C@@H](c3ccc(C)cc3)N3C(=O)N(c4cccc(C)c4)C(=O)[C@@]3(Cc3ccccc3)[C@H]2C1=O ?
HTR5A ag: 4; HTR5A inv ag: -10; MOR-DOR ag: 0; MIN6 prolif: -4; V-ATPase pHluor: -1; MOR-DOR inv ag: 0

Results for Cc1cccc(N2N=C(C(=O)Nc3ccc(Cl)c(S(=O)(=O)N4CCOCC4)c3)CCC2=O)c1 ?
HTR5A ag: 2; HTR5A inv ag: 13; MOR-DOR ag: -3; MIN6 prolif: 4; V-ATPase pHluor: -3; MOR-DOR inv ag: 11

How did COC(=O)C[C@H](NC(=O)Cn1cnc2c(SC)nc(N)nc21)C(=O)OC do in these assays?
MIN6 prolif: -2; V-ATPase pHluor: -1

Results for Cc1cc(C(=O)OCC(=O)Nc2sc3c(c2C#N)CCC(C)C3)c2ccccc2n1 (stereo not drawn) ?
HTR5A ag: 4; HTR5A inv ag: 7; MOR-DOR ag: -3; MIN6 prolif: 0; V-ATPase pHluor: 13*; MOR-DOR inv ag: 17; V-ATPase pH SP: -3

How did CCOc1ccc2nc(N3CCC(C(=O)N4CCN(C(=O)c5ccco5)CC4)CC3)sc2c1 do in these assays?
HTR5A ag: -2; HTR5A inv ag: 5; MOR-DOR ag: -3; MIN6 prolif: -3; V-ATPase pHluor: 12*; MOR-DOR inv ag: 14; V-ATPase pH SP: 4

What do the screens show for `CCOC(=O)/C(=C/C1=CC(=C/N(C)C)/C(=O)O1)C(C)=O`?
HTR5A ag: 3; HTR5A inv ag: -11; MOR-DOR ag: -2; MIN6 prolif: 0; V-ATPase pHluor: 1; MOR-DOR inv ag: 12

Results for Cc1noc(C)c1S(=O)(=O)Nc1ccc2c(c1)C(=O)N([C@@H](C)CO)C[C@H](C)[C@@H](CN(C)Cc1ccc(C(F)(F)F)cc1)OCCCC[C@H](C)O2 ?
V-ATPase pHluor: -2

What do the screens show for `Cc1ccc(C(=O)C2CCOC(C)(C)C2)cc1` (stereo not drawn)?
HTR5A ag: 8; HTR5A inv ag: -22; MOR-DOR ag: 0; MIN6 prolif: 0; V-ATPase pHluor: 12*; MOR-DOR inv ag: -2; V-ATPase pH SP: -2

How did O=C(Cc1ccc([N+](=O)[O-])cc1)Oc1ccccc1 do in these assays?
HTR5A ag: 2; HTR5A inv ag: -9; MOR-DOR ag: -3; V-ATPase pHluor: -2; MOR-DOR inv ag: 16

Results for CCOC(=O)C1=C(C)NC(SCC(=O)OC)=C(C#N)C1c1ccc(C(=O)OC)cc1 (stereo not drawn) ?
HTR5A ag: 1; HTR5A inv ag: -2; MOR-DOR ag: 2; MIN6 prolif: 0; V-ATPase pHluor: 9.9*!; MOR-DOR inv ag: -9; V-ATPase pH SP: -1

What do the screens show for `COc1ccccc1CCc1nnc(CCC(=O)NCC(C)Oc2cccnc2)o1` (stereo not drawn)?
HTR5A ag: 6; HTR5A inv ag: -2; MOR-DOR ag: 0; MIN6 prolif: -3; V-ATPase pHluor: -3; MOR-DOR inv ag: 3

What do the screens show for `N#Cc1c(-c2ccccc2)c(-c2ccccc2)n(Cc2ccco2)c1NC(=O)c1cccs1`?
HTR5A ag: 4; HTR5A inv ag: 28; MOR-DOR ag: -3; MIN6 prolif: -3; V-ATPase pHluor: 9.7*; MOR-DOR inv ag: 17; V-ATPase pH SP: -6

Results for Cc1cc(C)n2nc(SCC(=O)NC(=O)c3ccccc3Cl)nc2n1 ?
HTR5A ag: 0; HTR5A inv ag: 0; MOR-DOR ag: -4; MIN6 prolif: 0; V-ATPase pHluor: 9.8*; MOR-DOR inv ag: 17; V-ATPase pH SP: 1

What do the screens show for `COc1ccc(OC)c(S(=O)(=O)Nc2c(NC3CCCCC3)c3ccccc3oc2=O)c1`?
HTR5A ag: -6; HTR5A inv ag: 7; MOR-DOR ag: -1; MIN6 prolif: 6; V-ATPase pHluor: 9.2*; MOR-DOR inv ag: 7; V-ATPase pH SP: -4

How did FC(F)(F)c1ccccc1CNCc1ccc2c(c1)OCO2 do in these assays?
HTR5A ag: -2; HTR5A inv ag: 6; MOR-DOR ag: -3; MIN6 prolif: 5; V-ATPase pHluor: 1; MOR-DOR inv ag: 12

What do the screens show for `O=C(Cn1c(CO)nc2ccccc21)NCCc1ccccc1`?
MIN6 prolif: 5; V-ATPase pHluor: 8.1*; V-ATPase pH SP: 1

What do the screens show for `O=C1NC(Cc2ccc(O)cc2)c2nc3cc(F)ccc3c(=O)n2-c2cc3ccccc3cc21` (stereo not drawn)?
V-ATPase pHluor: -1

How did O=C(Nc1ccc(C(=O)N2CCCc3ccccc32)cc1)c1cccs1 do in these assays?
HTR5A ag: 2; HTR5A inv ag: -9; MOR-DOR ag: -1; MIN6 prolif: -3; V-ATPase pHluor: -1; MOR-DOR inv ag: 6

Results for O=C1c2cccc3c2C2(O)c4c1cccc4C(=O)c1cccc(c12)C3=O ?
V-ATPase pHluor: 1

What do the screens show for `C[C@H](CO)N1C[C@H](C)[C@@H](CN(C)Cc2ccncc2)Oc2c(NC(=O)Cc3ccccc3)cccc2C1=O`?
HTR5A ag: 3; HTR5A inv ag: -8; MOR-DOR ag: -1; MIN6 prolif: -3; V-ATPase pHluor: 2; MOR-DOR inv ag: 5

What do the screens show for `NC(=O)c1cc(NC(=O)CCc2nc3ccccc3s2)cc(C(N)=O)c1`?
HTR5A ag: 1; HTR5A inv ag: -4; MOR-DOR ag: -1; MIN6 prolif: 1; V-ATPase pHluor: 9.6*; MOR-DOR inv ag: 4; V-ATPase pH SP: 4

Results for CCc1nn(CC(=O)N2CCCCCC2)c(=O)c2cc3ccccc3n12 ?
HTR5A ag: 1; HTR5A inv ag: 11; MOR-DOR ag: 0; MIN6 prolif: 0; V-ATPase pHluor: 13*; MOR-DOR inv ag: 0; V-ATPase pH SP: 1

What do the screens show for `N/C(=N\O)c1ccc(N2CCN(c3ncccc3C(F)(F)F)CC2)nc1`?
HTR5A ag: 2; HTR5A inv ag: -3; MOR-DOR ag: -1; MIN6 prolif: 1; V-ATPase pHluor: 26*; MOR-DOR inv ag: 6; V-ATPase pH SP: 1

Results for O=c1ccc2[n+]([O-])c3ccc(O)cc3oc-2c1 ?
HTR5A ag: 2; HTR5A inv ag: -6; MOR-DOR ag: 0; V-ATPase pHluor: -2; MOR-DOR inv ag: -2

From PubChem BioAssay
